In PubChem BioAssay (NCATS):
Inconclusive results are not listed. Entries that show only a call come without a potency. The source made the active and inactive calls. Calls come from the whole dose curve; as a rule, active = well fitted cell-killing curve with a large enough effect; inconclusive = small, poorly fitted or top-dose-only effect, or effect the other way; inactive = flat fitted curve, though single readings scatter. *1 amine or outer side, *2 acyl side, *3 side chain or, on linkers, in order; H or OH if unused. Where a SMILES comes first, the peptide text is derived from it. [ ]: non-standard residue; d: D form. X4 = CC(C)=CCc1cc(C(O)C(N[*:1])C(=O)[*:2])ccc1O

Tested on: HeLa
Experiment: Primary qHTS to identify gynecologic anti-cancer compounds using libraries of approved drugs and bioactive compounds (AID 1345084); note: nearly all actives have a fitted effect of over 55% in size
Settings: Gynecologic cancer cell panel viability, ATPlite luminescence, 48 h; series mostly up to 57.5 µM
How it was run: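 Cells, 1,000 per well, were allowed to settle for 16 h at 37 C before compound addition. Five concentrations were tested for 48 h, and viability was read by ATPlite luminescence after 15 min at room temperature.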
Potency is the fitted concentration of half-maximal effect.

SMILES	Potency	activity change, negative = cytotoxicity
Cn1nnc(-c2ccc(-c3ccc(N4C[C@H](CO)OC4=O)cc3F)cn2)n1	inactive	
CC(=O)OC1CC2C3(C)CCC(OC(=O)CC(=O)O)C(C)(C)C3CCC2(C)C2(C)CCC(C3(C)CCC(=O)O3)C12 (stereo not drawn)	inactive	
COc1cc(O)cc(/C=C/c2ccc(O[C@@H]3O[C@H](CO)[C@@H](O)[C@H](O)[C@H]3O)cc2)c1	inactive	
O=S(=O)(c1ccccc1)c1cnc2c(N3CCNCC3)cccc2c1	inactive	
CC(C)c1cc(C(=O)N2CC[C@H](NC(=O)C3CC3)C2)n[nH]1	inactive	
CC(=O)OC1C(O)CC2(C)C(CCC(C)C23Cc2c(O)cc(CO)c(C=O)c2O3)C1(C)C (stereo not drawn)	inactive	
COC(=O)CC(C)(O)CC(=O)OCc1ccc(O[C@@H]2O[C@H](CO)[C@@H](O)[C@H](O)[C@H]2O)cc1 (stereo partly drawn)	inactive	
CC(Cc1cc2c(c(C(N)=O)c1)N(CCCO)CC2)NCCOc1ccccc1OCC(F)(F)F (stereo not drawn)	inactive	
O=C1CCC=CC1(O)C(=O)OCc1ccccc1O[C@@H]1O[C@H](CO)[C@@H](O)[C@H](O)[C@H]1O (stereo partly drawn)	inactive	
C=C1C(O)CC2C(C(=O)O)=COC(O[C@@H]3O[C@H](COC(=O)/C=C/c4ccc(O)cc4)[C@@H](O)[C@H](O)[C@H]3O)C12 (stereo partly drawn)	inactive	
O=C(OC1C=C(CO)C2C(OC3OC(CO)C(O)C(O)C3O)OC=CC12)c1ccc(O)cc1 (stereo not drawn)	inactive	
COC(=O)CC(O)CC(O)/C=C/c1c(C)ccc2c1C(O)CC(C)C2 (stereo not drawn)	inactive	
COc1cc(O)c2c(c1)C1=C[C@H](O)[C@@H](O)C[C@]1(C)OC2=O	inactive	
CC(C)c1ccc(CO)cc1O[C@@H]1O[C@H](CO)[C@@H](O)[C@H](O)[C@H]1O	inactive	
CC(=O)O[C@@H]1[C@H](O)[C@@H](O[C@@H]2O[C@@H](C)[C@H](O[C@@H]3OC[C@@H](O)[C@H](O[C@@H]4OC[C@@H](O)[C@H](O)[C@H]4O)[C@H]3O)[C@@H](O[C@@H]3O[C@H](CO)[C@@H](O)[C@H](O)[C@H]3O)[C@H]2O)[C@H](OC(=O)[C@]23CCC(C)(C)C[C@H]2C2=CCC4[C@@]5(C)CC[C@H](O[C@@H]6O[C@H](C(=O)O)[C@@H](O)[C@H](O[C@@H]7OC[C@@H](O)[C@H](O)[C@H]7O)[C@H]6O[C@@H]6O[C@H](CO)[C@H](O)[C@H](O)[C@H]6O)[C@@](C)(C=O)C5CC[C@@]4(C)[C@]2(C)CC3)O[C@@H]1C (stereo partly drawn)		2.25% [at 6.55 µM] (inactive)
C/C=C(\C)C(=O)O[C@@H]1CC2[C@@H](CC=C3C[C@@H](O[C@H]4C[C@H](OC)[C@H](O[C@H]5C[C@H](OC)[C@H](O[C@@H]6O[C@H](C)[C@@H](O[C@H]7C[C@H](OC)[C@H](O[C@@H]8O[C@H](CO)[C@@H](O)[C@H](O)[C@H]8O)[C@@H](C)O7)[C@H](OC)[C@H]6O)[C@@H](C)O5)[C@@H](C)O4)CC[C@@]32C)[C@@]2(O)CC[C@H](C(C)=O)[C@@]12C (stereo partly drawn)		-0.318% [at 6.55 µM] (inactive)
C=C(CCC1=C(C)[C@H]2[C@H](CC3[C@@H]4CC=C5C[C@@H](O)C[C@@H](O)[C@]5(C)C4[C@H](O)C[C@@]32C)O1)CO[C@@H]1O[C@H](CO)[C@@H](O)[C@H](O)[C@H]1O (stereo partly drawn)	3160 nM (active)	
C[C@@H]1CC[C@@]2(OC1)O[C@H]1C[C@H]3[C@@H]4CC=C5C[C@@H](O)CC[C@]5(C)[C@H]4CC[C@]3(C)[C@H]1[C@@H]2C	inactive	
COC1=CC(=O)CC(C)C12Oc1cc(OC)cc(O)c1C2=O (stereo not drawn)	inactive	

SMILES	Potency	activity change, negative = cytotoxicity
CC(C)(C)NS(=O)(=O)c1cncc(-c2cc(F)c3nc(N)nn3c2)c1	inactive	
CC(C)=CCc1cc(C(O)C2NC(=O)CNC(=O)C(Cc3c[nH]c4ccccc34)NC(=O)C3CCCN3C(=O)CNC(=O)C(C(C)C)NC(=O)CNC2=O)ccc1O (stereo not drawn) (cyclo(G[X4]GVGPW); configuration not given here)		5.32% [at 11.6 µM] (inactive)
Cc1cc(N2CCN([C@@H]3CN[C@H](C(=O)N4CCSC4)C3)CC2)n(-c2ccccc2)n1	inactive	
CC(=O)N1CCN(Cc2ccc([C@H](C)Nc3nccc(N4C(=O)OC[C@@H]4C(C)C)n3)cc2)CC1	inactive	
C/C(=C\CCC(C)CCO)C(=O)OC1(C)CCC2C(C(=O)O)=COC(OC3OC(CO)C(O)C(O)C3O)C21 (stereo not drawn)	inactive	
Cc1cc(C(N)=O)ccc1-n1c(CCC(=O)O)ccc1-c1ccc(-n2ccnc2)cc1	inactive	
NC(=O)c1csc(C2OC(CO)C(O)C2O)n1 (stereo not drawn)	inactive	
COc1c2c(c(CO)c3c1C(=O)OC3)OC1(C)CCC3(O)C(C)(C)OC(=O)CCC3(C)C1C2 (stereo not drawn)	inactive	
CC1=C(C)C(=O)OC(C(C)C2CCC3C4CC=C5CC(OC6OC(COC7OC(CO)C(O)C(O)C7O)C(O)C(O)C6O)CC(O)C5(C)C4CCC23C)C1 (stereo not drawn)	inactive	
O=C(NCc1cccc(O)c1)c1cc2cc(F)ccc2[nH]1	inactive	
CCOc1cc(CC(=O)NC(CC(C)C)c2ccccc2N2CCCCC2)ccc1C(=O)O (stereo not drawn)	inactive	
CC1(C)CC2C(C1)C(C)(O)C13CC1(COC3=O)C2O (stereo not drawn)	inactive	
NC1(C(=O)NC(CCO)c2ccc(Cl)cc2)CCN(c2ncnc3[nH]ccc23)CC1 (stereo not drawn)	inactive	
COC(=O)c1ccnc(-c2cc(C(=O)NCCc3ccccc3)ccn2)c1	inactive	
COc1cc(OC)c(/C=C/S(=O)(=O)Cc2ccc(OC)c(NCC(=O)O)c2)c(OC)c1	251 nM (active)	
COC(=O)c1cc(OC)cc(OC)c1C(=O)c1c(OC)cc2c(c1O)C1CCCC(C)(O2)O1 (stereo not drawn)	inactive	
O=C(O)CC1CCC(c2ccc(-c3ccc4nc(C(=O)NCc5ccc(OC(F)(F)F)cc5)cn4c3)cc2)CC1 (stereo not drawn)	inactive	
COc1cc2occc2c(O[C@@H]2O[C@H](CO)[C@@H](O)[C@H](O)[C@H]2O)c1CCC(=O)O	inactive	
O=C(Nc1nc2ccccc2n1CCc1ccccc1)c1ccccc1	inactive	
